Data on 15 compounds can be found in PubChem BioAssay (Tox21).

Each structure is given as a SMILES string. Several values for one entry are separate records, joined by “and”; a condition that tells them apart may be missing. Equal entries are not always repeated. A number with no mark means an inactive call. Results filed as inconclusive are left out. Activity calls are given as the source filed them. Unless noted, calls follow the shape of the dose curve; as a rule, active = well fitted curve in the direction sought with a large enough effect in the repeat runs; inconclusive = weak or mixed curves; inactive = no such curve, though single readings can be large; an effect the other way counts as inactive or inconclusive.

Assay [1] can be described thus: A CellTox Green Cytotoxicity Assay to monitor cytotoxicity in HepG2 cells - 32 hour (AID 1224883). Also: nearly all actives have a fitted effect of over 50% in size. The method in brief:
(§1)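 Read-out is fluorescence of a cyanine dye excluded from live cells that stains DNA of dead HepG2 cells, with signal proportional to cytotoxicity. Plates were read at 0, 8, 16, 24, 32 and 40 h after compound addition.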

The nature of assay [2]: A CellTox Green Cytotoxicity Assay to monitor cytotoxicity in HEK293 cells - 8 hour (AID 1224884). Also: nearly all actives have a fitted effect of over 35% in size. Also: potency is read from the fitted curve at half-maximal effect. The method in brief:
(§2)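 Nonlytic real-time cytotoxicity: HEK293 + CellTox Green reagent plated, 5 h preincubation, pintool compound addition (23 nL in DMSO), 37 C for 40 h, fluorescence measured at successive time points.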

Assay [3] is described as follows: qHTS RealTime-Glo MT Cell Viability Assay in HepG2 cells - 16 hour (AID 1224885). Also: nearly all actives have a fitted effect of over 50% in size. The essentials:
(§3)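 Tox21 10K library screened in qHTS format on HepG2 cells carrying RealTime-Glo reagents. Compounds were added after a 5 h preincubation, and the luminescent signal from continuous culture was measured repeatedly during 40 h treatment.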
(In general: Quantitative high-throughput screening tests each substance at several concentrations.)

Assay [4] can be described thus: qHTS RealTime-Glo MT Cell Viability Assay in HEK293 cells - 8 hour (AID 1224887). Also: nearly all actives have a fitted effect of over 50% in size. Also: potency is read from the fitted curve at half-maximal effect. The method in brief: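 Cells were seeded together with NanoLuc luciferase and a prosubstrate that viable cells reduce to a luciferase substrate. After a 5 h incubation at 37 C/5% CO2, compounds were added and luminescence was measured repeatedly during 40 h of treatment.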
Assay [5] in a line: A CellTox Green Cytotoxicity Assay to monitor cytotoxicity in HEK293 cells - 16 hour (AID 1224888). Also: nearly all actives have a fitted effect of over 35% in size. Also: potency is read from the fitted curve at half-maximal effect. The method in brief:
as §2

The nature of assay [6]: qHTS RealTime-Glo MT Cell Viability Assay in HepG2 cells - 0 hour (AID 1224889). Also: nearly all actives have a fitted effect of over 50% in size. The essentials: as §3
The nature of assay [7]: A CellTox Green Cytotoxicity Assay to monitor cytotoxicity in HepG2 cells - 8 hour (AID 1224890). Also: nearly all actives have a fitted effect of over 45% in size. Also: potency is read from the fitted curve at half-maximal effect. The essentials: as §1
The nature of assay [8]: qHTS assay to identify small molecule antagonists of the estrogen receptor alpha (ER-alpha) signaling pathway using the BG1 cell line in the presence of 0.1 nM 17-beta-estradiol - cell viability counter screen (AID 1259241). Also: nearly all actives have a fitted effect of over 40% in size. The method in brief: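 VM7Luc4E2, 4,000 cells/well, phenol red-free medium + 10% charcoal-stripped FBS; 24 hr plating; cpd + 0.1 nM E2 final, 22 hr 37C/5% CO2; CellTiter-Fluor 30 min, fluorescence.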

The nature of assay [9]: qHTS assay to identify small molecule antagonists of the androgen receptor (AR) signaling pathway using the MDA cell line in the presence of 0.5 nM R1881 - cell viability counter screen (AID 1259242). Also: nearly all actives have a fitted effect of over 45% in size. The essentials: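 Counter screen for cytotoxicity run in the same wells as the AR antagonist reporter screen: MDA-kb2 cells were treated 16 hr with test compounds and 0.5 nM R1881, then live-cell protease activity was measured by fluorescence.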

The target of assay [10] is Estrogen receptor (Homo sapiens) (UniProt P03372). Briefly: qHTS assay to identify small molecule antagonists of the estrogen receptor alpha (ER-alpha) signaling pathway using the BG1 cell line in the presence of 0.1 nM 17-beta-estradiol (AID 1259244). Also: nearly all actives have a fitted effect of over 50% in size. Also: potency is read from the fitted curve at half-maximal effect. The method in brief: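 Cells: VM7Luc4E2, endogenous ER-alpha, 4x ERE-luc stable. Pre-culture 5 d, phenol red-free, charcoal-stripped FBS. Plated 24 h, compound + E2 0.1 nM final, 22 h 37C/5% CO2. Readout ONE-Glo luminescence.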

A short description of assay [11]: qHTS assay to identify small molecule phospholipidosis (PLD) inducers (AID 1259344; active = well fitted curve in the direction sought with a large enough effect; an effect the other way counts as inactive or inconclusive). The essentials: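 Phospholipidosis is scored by imaging LipidTOX-stained pits in HepG2 cells exposed to compound for 24 h at 37 C; pit counts and integrated intensities per well and per cell serve as outputs.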
A short description of assay [12]: qHTS assay to identify small molecule HDAC inhibitors (AID 1259364). Also: top concentration of the series differs between compounds; nearly all actives have a fitted effect of over 45% in size. The essentials: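 Luminescence from a cell-permeant luminogenic class I/II HDAC substrate reports endogenous deacetylase activity in intact HCT-116 cells treated with compounds for 2 h.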
Assay [13] is described as follows: qHTS assay to identify small molecule HDAC inhibitors - cell viability counter screen (AID 1259365). The method in brief: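 Luminescence from CellTiter-Glo, developed 30min at room temperature, reports viability of wild-type HCT-116 cells treated 2hr with compounds at 37 C and 5% CO2 after overnight plating.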
The nature of assay [14]: qHTS assay to identify small molecule agonists of the sonic hedgehog signaling (Shh) pathway - cell viability counter screen (AID 1259366). Also: nearly all actives have a fitted effect of over 50% in size. Also: potency is read from the fitted curve at half-maximal effect. The method in brief: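 Cytotoxicity counter screen run in the same wells as the Shh reporter assay. NIH/3T3 cells carrying a Gli1 response element–driven luciferase were treated with DMSO-dissolved compounds for 24hr, and live-cell protease activity was measured with CellTiter-Fluor.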

Assay [15] in a line: qHTS assay to identify small molecule antagonists of the sonic hedgehog signaling (Shh) pathway - cell viability counter screen (AID 1259367). Also: nearly all actives have a fitted effect of over 55% in size. Also: potency is read from the fitted curve at half-maximal effect. The essentials: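 Cells: 3T3 Gli1-Luc, 2,000/well, 4 hr pre-incubation. Compounds in DMSO, then conditioned medium. Incubation 24 hr, 37C, 5% CO2. CellTiter-Fluor at 23 hr, 1 hr, fluorescence.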
The nature of assay [16]: A CellTox Green Cytotoxicity Assay to monitor cytotoxicity in HEK293 cells - 32 hour (AID 1224881). Also: nearly all actives have a fitted effect of over 40% in size. The method in brief:
as §2

The nature of assay [17]: A CellTox Green Cytotoxicity Assay to monitor cytotoxicity in HepG2 cells - 0 hour (AID 1224882). Also: nearly all actives have a fitted effect of over 35% in size. The essentials: as §1
Assay [18] can be described thus: qHTS RealTime-Glo MT Cell Viability Assay in HEK293 cells - 24 hour (AID 1224886). Also: nearly all actives have a fitted effect of over 50% in size. Also: potency is read from the fitted curve at half-maximal effect. The method in brief:
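Luminescence generated by NanoLuc from substrate produced by living HEK293 cells served as the viability signal. Each value reflects the reading at its stated time point during continuous 40 h compound exposure at 37 C.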

The target of assay [19] is Androgen receptor (Homo sapiens) (UniProt P10275). Kind of assay: qHTS assay to identify small molecule antagonists of the androgen receptor (AR) signaling pathway using the MDA cell line in the presence of 0.5 nM R1881 (AID 1259243). Also: nearly all actives have a fitted effect of over 50% in size. Also: potency is read from the fitted curve at half-maximal effect. The essentials:
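Luciferase luminescence is the read-out: compounds are tested for suppressing 0.5 nM R1881-driven MMTV reporter activity in MDA-kb2 cells after 16 hr at 37C.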

Estrogen receptor (Homo sapiens), sequence (P03372 whole entry, looked up): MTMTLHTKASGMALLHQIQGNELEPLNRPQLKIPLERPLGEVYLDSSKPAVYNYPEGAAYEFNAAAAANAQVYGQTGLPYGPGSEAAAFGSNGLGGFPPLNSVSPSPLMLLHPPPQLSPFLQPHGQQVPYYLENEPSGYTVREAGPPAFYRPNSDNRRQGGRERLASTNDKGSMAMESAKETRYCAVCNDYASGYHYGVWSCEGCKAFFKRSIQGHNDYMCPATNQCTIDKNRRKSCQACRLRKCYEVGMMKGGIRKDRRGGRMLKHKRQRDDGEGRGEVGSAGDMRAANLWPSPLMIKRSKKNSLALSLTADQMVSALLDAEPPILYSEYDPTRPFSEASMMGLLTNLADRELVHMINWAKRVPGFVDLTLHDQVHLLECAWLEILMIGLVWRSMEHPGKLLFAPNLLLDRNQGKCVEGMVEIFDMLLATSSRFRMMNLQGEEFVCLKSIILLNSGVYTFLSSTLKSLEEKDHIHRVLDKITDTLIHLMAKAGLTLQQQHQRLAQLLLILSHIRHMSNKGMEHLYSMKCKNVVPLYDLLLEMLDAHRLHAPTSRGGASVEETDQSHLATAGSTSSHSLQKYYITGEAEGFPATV
Androgen receptor (Homo sapiens), sequence (P10275 whole entry, looked up): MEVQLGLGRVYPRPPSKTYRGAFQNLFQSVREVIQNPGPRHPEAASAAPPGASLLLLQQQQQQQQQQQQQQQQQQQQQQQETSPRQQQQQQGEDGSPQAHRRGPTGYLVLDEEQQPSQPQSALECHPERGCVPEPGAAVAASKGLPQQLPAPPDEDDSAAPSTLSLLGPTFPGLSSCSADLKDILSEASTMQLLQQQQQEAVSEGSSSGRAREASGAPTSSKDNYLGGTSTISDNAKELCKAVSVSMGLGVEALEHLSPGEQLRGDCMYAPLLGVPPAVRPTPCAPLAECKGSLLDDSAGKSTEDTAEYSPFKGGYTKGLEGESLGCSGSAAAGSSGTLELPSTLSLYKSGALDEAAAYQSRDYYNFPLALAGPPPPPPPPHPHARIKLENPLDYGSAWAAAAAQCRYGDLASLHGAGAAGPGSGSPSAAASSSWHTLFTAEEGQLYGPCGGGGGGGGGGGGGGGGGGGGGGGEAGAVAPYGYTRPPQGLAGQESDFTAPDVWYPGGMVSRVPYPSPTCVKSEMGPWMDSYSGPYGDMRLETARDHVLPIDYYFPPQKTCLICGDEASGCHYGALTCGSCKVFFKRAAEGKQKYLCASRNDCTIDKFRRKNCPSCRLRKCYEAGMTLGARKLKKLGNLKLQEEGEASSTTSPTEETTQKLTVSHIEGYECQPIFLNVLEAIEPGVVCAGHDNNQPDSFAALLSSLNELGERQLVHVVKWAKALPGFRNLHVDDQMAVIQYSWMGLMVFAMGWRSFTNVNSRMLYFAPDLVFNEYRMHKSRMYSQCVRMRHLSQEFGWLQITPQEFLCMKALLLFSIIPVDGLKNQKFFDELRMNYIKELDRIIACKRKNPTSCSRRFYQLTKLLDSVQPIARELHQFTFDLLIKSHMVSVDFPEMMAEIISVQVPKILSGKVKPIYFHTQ

In the case of `CC(C)(C)c1cc(O)ccc1O`, the Potency entry in assay [1], in assay [2], in [3], in [4], in [5] and in assay [7] was “inactive” in each case. Besides, the Potency entry in assay [9], in assay [10], in assay [11], in [12], in [14] and in [15] was “inactive” throughout. Besides, the result in [6], in assay [8] and in assay [13] was inactive.
Turning to `COP(=O)(OC)O/C(C)=C/C(=O)N(C)C`, the Potency result in assay [16], in assay [1], in [2], in assay [3], in assay [18] and in assay [4] was “inactive” in each case. The Potency result in [5], in [7], in assay [9], in [10], in assay [12] and in assay [15] was “inactive” throughout. Besides, the compound was called inactive in assay [17], in assay [6], in assay [8] and in [13].
As to `CCCN1CCC[C@@H]2Cc3nc(N)ncc3C[C@H]21`, the Potency in assay [2] is 19 µM (active); in assay [5] it was 19 µM (active); in assay [7], 23.9 µM (active). In addition, the Potency result in assay [3], in [18], in assay [4], in assay [9], in assay [10] and in assay [11] was “inactive” each time. For the same compound, the Potency result in [12], in [14] and in assay [15] was “inactive” each time. The call in [6], in assay [8] and in assay [13] was inactive.
On to `C[C@H]1CCCC(=O)CCC/C=C/c2cc(O)cc(O)c2C(=O)O1`, for which the Potency result in assay [16], in assay [2], in [3], in [7], in [9] and in [12] was “inactive” in each case. Besides, the outcome in [17], in assay [6], in assay [8] and in assay [13] was inactive. The Potency was 33.4 µM (active) in assay [18]; 42.1 µM (active) in assay [4]; 20.9 µM (active) in [19]; 23.4 µM (active) and 25.2 µM (active) in [10]; 20.9 µM (active) in assay [14]; 23.4 µM (active) in assay [15].
For `N#CN=C1SCCN1Cc1ccc(Cl)nc1`, the Potency entry in assay [16], in assay [1], in assay [2], in assay [3], in [18] and in [4] was “inactive” in each case. Moreover, the Potency entry in assay [7], in [9], in assay [10], in [12], in assay [14] and in assay [15] was “inactive” each time. Besides, the call in assay [17], in assay [6], in [8] and in assay [13] was inactive.
`O=C(O)C(F)(F)C(F)(F)C(F)(F)C(F)(F)C(F)(F)C(F)(F)F`: the Potency entry in assay [16], in [1], in [2], in assay [3], in assay [18] and in assay [4] was “inactive” throughout. For the same compound, the Potency result in assay [5], in assay [7], in assay [9], in [12], in assay [14] and in assay [15] was “inactive” in each case. In addition, the outcome in assay [17], in assay [6], in assay [8] and in assay [13] was inactive.
In the case of `NNC(N)=O`, the Potency entry in assay [16], in assay [1], in assay [2], in assay [3], in assay [18] and in assay [4] was “inactive” throughout. For the same compound, the Potency entry in [5], in [7], in [9], in [10], in assay [12] and in [14] was “inactive” each time. Further, the Potency entry in assay [15] was “inactive”. Besides, the compound was called inactive in assay [17], in [6], in assay [8] and in assay [13].
Take `CCN(CCO)CCO`: the Potency entry in assay [16], in [2], in [3], in [18], in assay [4] and in assay [5] was “inactive” throughout. Further, the Potency result in assay [7], in assay [9], in assay [10], in assay [12], in assay [14] and in assay [15] was “inactive” throughout. For the same compound, the compound was classed as inactive in [17], in [6], in [8] and in [13].
For the compound `Oc1ccc2c3c1O[C@H]1[C@@H](O)C=C[C@H]4[C@@H](C2)NCC[C@@]341`, the Potency result in assay [16], in assay [1], in [2], in assay [3], in assay [18] and in assay [4] was “inactive” throughout. In addition, the Potency entry in [7], in assay [9], in [11] and in assay [12] was “inactive” throughout. Moreover, the call in assay [17], in assay [6], in assay [8] and in assay [13] was inactive. The Potency in assay [14] was 28.1 µM (active).
Take `C[N+]1(C)CCCCC1`: the compound was classed as inactive in assay [17], in assay [6], in [8] and in assay [13]. Besides, the Potency result in [1], in assay [2], in assay [3], in [18], in assay [4] and in assay [5] was “inactive” throughout. Besides, the Potency entry in assay [7], in assay [9], in assay [19], in assay [12], in assay [14] and in assay [15] was “inactive” in each case.
As for `Cc1ccc(Cl)c(O)c1`, the Potency entry in assay [16], in [1], in assay [2], in [3], in assay [18] and in [4] was “inactive” throughout. In addition, the Potency entry in assay [7], in assay [9], in assay [10], in assay [11], in [12] and in assay [14] was “inactive” in each case. For the same compound, in assay [15], the Potency result was “inactive”. Moreover, the outcome in [17], in assay [6], in assay [8] and in assay [13] was inactive.
Regarding `CC(=NC#N)N(C)Cc1ccc(Cl)nc1`, the call in assay [17], in [6], in [8] and in assay [13] was inactive. Besides, the Potency entry in assay [1], in assay [2], in [3], in assay [18], in [4] and in assay [5] was “inactive” throughout. In addition, the Potency result in assay [7], in assay [9], in assay [12] and in assay [15] was “inactive” throughout.
`CC[C@@H](CO)NC(=O)[C@@H]1C=C2c3cccc4c3c(cn4C)C[C@H]2N(C)C1`: the Potency result in assay [1], in assay [2], in [3], in assay [18], in assay [4] and in assay [5] was “inactive” each time. Moreover, the Potency result in [7], in assay [9], in [10], in assay [11], in assay [14] and in assay [15] was “inactive” each time. Further, the call in [6] and in assay [8] was inactive.
For `CCCC[N+](=O)[O-]`, the compound was called inactive in assay [17], in assay [6], in assay [8] and in assay [13]. For the same compound, the Potency result in assay [1], in [2], in assay [3], in assay [18], in assay [4] and in [9] was “inactive” throughout. Further, the Potency entry in [10], in assay [12] and in assay [15] was “inactive” throughout.
On to `O=c1[nH]c2ccccc2o1`, for which the Potency entry in assay [16], in assay [1], in assay [2], in assay [3], in assay [18] and in assay [4] was “inactive” each time. Moreover, the Potency result in assay [5], in assay [7], in [9], in [12] and in assay [15] was “inactive” each time. Further, the compound was called inactive in assay [17], in assay [6], in assay [8] and in [13].
